Molecules are shown by their SMILES.

The test concerns HFF. Briefly: cell viability relative to DMSO control; higher = less cytotoxic. The following applies: 1 µM; 72 h. As to the method: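 Single-dose cytotoxicity screen of the MMV Pandemic Response Box at 1 uM on human foreskin fibroblasts (HFF), 72 h at 37 C. Viability measured by MTT (OD 550 nm) and normalised to the DMSO control (% survival).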
For the compound `CC[C@H](NC(=O)[C@H](C)NC)C(=O)N1C[C@@H](O)C[C@H]1Cc1c(-c2[nH]c3cc(F)ccc3c2C[C@@H]2C[C@H](O)CN2C(=O)[C@H](CC)NC(=O)[C@H](C)NC)[nH]c2cc(F)ccc12`, the cell viability worked out at 31.2%. Then `C[C@H](Cn1cnc2c(N)ncnc21)OCP(=O)(O)O`, with 58.1%; and `C[C@H](NC(=O)C(=O)Nc1ccccc1C(C)(C)C)C(=O)N[C@@H](CC(=O)O)C(=O)COc1c(F)c(F)cc(F)c1F`, with 55.9%. Then `COc1ccc(CNC(=O)C2CCN([C@H](C)c3cccc4ccccc34)CC2)cc1`, with 62.6%; and `O=C1NC(=S)N/C1=C\c1cc(Br)cc(Br)c1O`, with 72.6%; and `O=c1cc(OCc2ccccc2)ccn1Cc1ccccc1`, with 68.5%. Then `CCNC(=O)Nc1cc(-c2ccccc2)c(-c2cncc(C(=O)O)c2)cn1`, with 63.8%; and `O=c1oc2ccc(Br)cc2cc1CSc1ncc[nH]1`, with 74.7%.

For `CN(O)C(=O)c1cc2c(CN3CCC[C@H]3C(N)=O)cn(Cc3ccc(F)cc3)c2cn1`, the cell viability is 64.1%. The result for `CC(C)CCN1C(=O)C(C2=NS(=O)(=O)c3cc(NS(C)(=O)=O)ccc3N2)=C(O)[C@@H]2[C@H]3CC[C@H](C3)[C@@H]21` reads 67.8%; that for `O=c1nc(N2CCN(CC3CCCCC3)CC2)sc2c([N+](=O)[O-])cc(C(F)(F)F)cc12`, 57.6%; that for `CCCCc1ccc(-c2nc(C)c(C(=O)OC)s2)cc1`, 63.9%. Then `CC(C)Nc1ncnc2c1cnn2-c1ccc(Cl)cc1`, with 71.9%. The result for `Nc1nc2c(ncn2/C=C2/CC2(CO)CO)c(=O)[nH]1` reads 63.8%. For the compound `CN(C)CCCOc1ccc(-c2ccc3ncc4c(c3c2)n(C2CCOCC2)c(=O)n4C)cn1`, the cell viability worked out at 60.6%. The result for `C[Si]1(C)CCN(Cc2cc(-c3ccc(Cl)cc3)n(-c3ccc(Cl)cc3)n2)CC1` reads 82.5%; that for `COc1cc2c(O)c3c(c(-c4ccc5c(c4)OCO5)c2cc1OC)C(=O)OC3`, 66.8%; that for `COc1ccc(NS(=O)(=O)c2ccc(Cl)s2)cn1`, 72.2%.

On to `CCOC(=O)Nc1cc(NC(C)CC(C)CN(CC)CC)c2nc(-c3ccccc3)c(-c3ccccc3)nc2n1` (configuration not stated), for which the cell viability is 78.5%.

`O=C(NCc1ccc(F)cc1)c1c(O)c2ncccc2[nH]c1=O`: the cell viability was found to be 50.8%. Compound `Cc1ccc(NC(=O)c2ccc(CN3CCN(C)CC3)cc2)cc1Nc1nccc(-c2cccnc2)n1` came in with a cell viability of 50.1%. On to `O=C(Cn1cnc2ccccc2c1=O)Nc1ccccc1`, for which the cell viability came out at 62.8%.

Take `Nc1nc(=O)c(Br)c(-c2ccccc2)[nH]1`: the cell viability came to 64.9%.

`O=S(=O)(Nc1ccccc1)c1ccc(NC(=S)Nc2ccccc2)cc1` yielded a cell viability of 66.2%. Consider `CCC(C)n1ncn(-c2ccc(N3CCN(c4ccc(OCC5COC(Cn6cncn6)(c6ccc(Cl)cc6Cl)O5)cc4)CC3)cc2)c1=O` (configuration not stated), for which the cell viability is 78.2%. The result for `Nc1cc(-c2nc3ccccc3[nH]2)n[nH]c1=O` reads 67.1%; that for `O=C(NC1CCCc2c1[nH]c1ccc(Cl)cc21)c1ccccn1` (configuration not stated), 67.4%; that for `Cc1onc(-c2ccccc2Cl)c1C(=O)N[C@@H]1C(=O)N2[C@@H]1SC(C)(C)[C@@H]2C(=O)O`, 69%. The result for `CNCC(=O)OCc1cccnc1N(C)C(=O)OC(C)[n+]1cnn(C[C@](O)(c2cc(F)ccc2F)[C@@H](C)c2nc(-c3ccc(C#N)cc3)cs2)c1` (some centres not stated) reads 60.6%; that for `CSc1ccc2c(c1)C(N1CCN(C)CC1)Cc1ccccc1S2` (configuration not stated), 65%. Then `Cc1nc(N(C)C(=O)Cc2ccc(-c3ccccn3)cc2)sc1S(N)(=O)=O`, with 66.3%; and `O=C(NO)C1(CS(=O)(=O)c2ccc(Oc3ccc(Cl)cc3)cc2)CCOCC1`, with 72.6%. As for `O[C@@](Cn1cnnn1)(c1ccc(F)cc1F)C(F)(F)c1ccc(-c2ccc(OCC(F)(F)F)cc2)cn1`, the cell viability came out at 58.9%. Then `CC(=O)Oc1ccccc1C(=O)Nc1ncc([N+](=O)[O-])s1`, with 62.8%; and `CC(C)n1cnc2c(NCc3ccccc3)nc(NCc3ccccc3)nc21`, with 65.3%; and `OB1OCc2c1ccc(Cl)c2F`, with 68.5%.

`CC1(C)CC(NC(=O)C(=O)Nc2ccc(Cl)cc2)CC(C)(C)N1` came in with a cell viability of 69.1%.

Source of the values: the supplement of paper PMC10941209.
